From PubChem BioAssay (NCI) come the findings set out here.

Common to all, as to assay: NCI-60 one-dose screen, 48 h (100 = growth as untreated, 0 = no growth, -100 = all killed)
Conditions in all cases: 10 µM unless noted

For assay [1], the system named is T-47D breast.
The test system of assay [2] is BT-549 breast.
Assay [3] concerns MDA-MB-435 melanoma.
The test system of assay [4] is SW-620 colon.
In assay [5] the test system is MCF7 breast.
In assay [6] the test system is HCT-116 colon.
In assay [7] the test system is HCC-2998 colon.
For assay [8], the system named is KM12 colon.

Molecules are shown by their SMILES. Compounds without any hit were thinned out: in the full panel of roughly 83,000, 20% have a hit.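 In brief: 96-well plates, 48 h treatment, single concentration, percent growth endpoint.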 Values without a mark were called inactive. Calls of active or inactive are those of the source. The calls were made as follows: active = growth percent below 10; inactive = the rest.

In the case of `COc1ccc(/C(C)=C(\c2ccc(Cl)cc2)c2ccc(OCCCN(C)C)cc2)cc1F`, the growth was 67.5% in assay [1]; 88.3% in assay [2]; 29.4% in assay [3]; 38.3% in assay [4]; 13% in assay [5]; 21.2% in assay [6]. Besides, the figures for the growth in assay [7] and in assay [8] were 48.2% and 29.2%, respectively.
Consider `COc1ccc(N(C)c2nc(Cl)nc3cnn(C)c23)cc1`, for which the growth is 43.5% in assay [1]; -13.9% (active) in assay [2]; -22.8% (active) in assay [3]; 27.8% in assay [4]; 15.4% in assay [5]; -18.4% (active) in assay [6]. Further, the growth is 17.6% in assay [7] and 6.55% (active) in assay [8].
As for `CCOC(=O)c1cnn2c(-c3ccc(Cl)cc3)nc(NCc3ccccc3)nc12`, the growth is 43.3% in assay [1]; 101% in assay [2]; 56.2% in assay [3]; 4.94% (active) in assay [4]; 5.18% (active) in assay [5]; 83.9% in assay [7]. In addition, the growth in assay [8] is 54%.
`COc1ccc(/C(C)=N/NS(=O)(=O)c2ccc(C)cc2)cc1OC`: the growth is 87.8% in assay [1]; 100% in assay [2]; 103% in assay [3]; 102% in assay [4]; 102% in assay [5]; 99.9% in assay [7]. Also, in assay [8], the growth was 108%.
Consider `N#C/C(=C\c1ccc(Br)cc1)n1nnc2ccccc21`, for which the growth in assay [1] is 24%; in assay [2] it was -1.46% (active); in assay [3] it was -38.4% (active); in assay [4], -19.9% (active); in assay [5], 14.2%; in assay [7] it was -30.8% (active). The growth in assay [8] is 1.67% (active).
As to `COc1ccc(-c2cn(-c3cccc(C(=O)/C=C/c4cc(OC)c(OC)c(OC)c4)c3)c(=O)[nH]2)cc1`, the growth in assay [1] was -9.54% (active); in assay [2] it was 139%; in assay [3], -9.22% (active); in assay [4] it was -50.7% (active); in assay [5], -34.5% (active); in assay [6], -91.9% (active). The growth in assay [8] is -62.6% (active).
In the case of `O=C1CC(c2ccc3c(c2)OCO3)Nc2cc3c(cc21)OCO3` (centres undefined), the growth in assay [1] was 59.5%; in assay [2], 32.7%; in assay [3] it was -34.6% (active); in assay [4], 25.1%; in assay [5] it was 13.9%; in assay [7] it was 17.6%. Besides, in assay [8], the growth is 15.2%.
In the case of `O=C1CSC(c2ccc(O)cc2)N1c1nnc(Cn2cnnc2)o1` (centres undefined), the growth in assay [1] was 92.3%; in assay [2], 55.8%; in assay [3], -1.5% (active); in assay [4] it was 67.4%; in assay [5], 84%; in assay [6], 93%. Also, the growth in assay [7] was 112%; in assay [8], 49.9%.
As for `CCOc1cc(N)ccc1C(=O)NCCCN(CC)CC`, the growth in assay [1] was 101%; in assay [2], 98.8%; in assay [3] it was 106%; in assay [4], 101%; in assay [5], 96.4%; in assay [7], 95.9%. Besides, the growth in assay [8] was 106%.
As to `O=C1C=CC(=Nc2cc(Br)c(O)c(Br)c2)C=C1`, the growth in assay [1] is 70.7%; in assay [2], 55.1%; in assay [3], 36.1%; in assay [4], 46.4%; in assay [5] it was 40.1%; in assay [7], 102%. Besides, the growth in assay [8] is 94.7%.
As to `NC(=Nc1ccc(N)cc1)C(N)=Nc1ccc(N)cc1`, the growth was 104% in assay [1]; 64.3% in assay [2]; 104% in assay [3]; 99.2% in assay [4]; 90.4% in assay [5]; 95.9% in assay [6]. In addition, the growth in assay [8] is 108%.
With `C=CC(=O)N[C@@H](Cc1ccc(-c2cc(Cl)cc(Cl)c2)cc1)[C@@H](O)[C@H](O)C(=O)O`, the growth in assay [1] was 96.1%; in assay [2], 91.9%; in assay [3] it was 102%; in assay [4] it was 101%; in assay [5], 93.5%; in assay [6], 91.5%. Besides, the growth was 87.3% in assay [7] and 102% in assay [8].
As for `COc1cccc(-c2cnco2)c1OCc1c(C)c(COc2c(OC)cccc2-c2cnco2)c(C)c(COc2c(OC)cccc2-c2cnco2)c1C`, the growth in assay [1] is 33.5%; in assay [2], 39.2%; in assay [3], 54.9%; in assay [4], 75%; in assay [5], 65.5%; in assay [7], 99.3%. In addition, the growth in assay [8] is 64.9%.
Regarding `Cc1ccc(C)c2c1C(=O)OC2=O`, the growth was 96.1% in assay [1]; 104% in assay [2]; 114% in assay [3]; 107% in assay [4]; 93.5% in assay [5]; 118% in assay [7].
For `COc1cccc(-c2nc3sccn3c2-c2ccnc(NCCNS(=O)(=O)c3c(Cl)cccc3Cl)c2)c1`, the growth was 6.81% (active) in assay [1]; 30.4% in assay [2]; 50.4% in assay [3]; 74.1% in assay [4]; 58.4% in assay [5]; 99.4% in assay [7]. The growth in assay [8] was 46.7%.
For the molecule `N=c1ccn2c(n1)OC1C(O)C(CO)OC12` (centres undefined), the growth in assay [1] is 61%; in assay [2], 44.9%; in assay [3], 46.8%; in assay [4], 41.5%; in assay [5] it was 14.9%; in assay [6], 18.3%. Further, the growth in assay [8] was 50.6%.
As for `OCCCCc1nccc2c1[nH]c1ccccc12`, the growth in assay [1] was 110%; in assay [2] it was 57.5%; in assay [3], 85.7%; in assay [4] it was 108%; in assay [5] it was 89%; in assay [6] it was 101%. Further, the growth in assay [8] was 110%.
As for `CC1=NN(c2cccc(Cl)c2)C(=O)/C1=C\c1cn(CC(O)CN2CCCCC2)c2ccccc12` (centres undefined), the growth in assay [1] was 83.3%; in assay [2], 96.1%; in assay [3] it was 1.51% (active); in assay [4], 7.47% (active); in assay [5], 41.1%; in assay [6], 10.2%. The growth in assay [8] is 29.7%.
Regarding `CC(=O)Nc1ccc(-c2cc3c(NCc4ccc(F)cc4)ncnc3s2)cc1`, the growth in assay [1] is 74%; in assay [2], 71.7%; in assay [3] it was 93%; in assay [4], 97.7%; in assay [5], 75.7%; in assay [7] it was 90.1%. Also, the growth in assay [8] was 99.3%.
With `Nc1c(-c2nc3ccc(Br)cc3c(=O)[nH]2)nnn1-c1ccccc1`, the growth in assay [1] is 78.3%; in assay [2] it was 63.1%; in assay [3], 72.2%; in assay [4], 88.1%; in assay [5] it was 78.7%; in assay [7], 80.6%. Besides, the growth in assay [8] is 61.6%.
For the molecule `O=S(=O)(NCCNc1cc(-c2c(-c3cccc(O)c3)nc3sccn23)ccn1)c1ccc(Cl)cc1`, the growth was 26% in assay [1]; 50.2% in assay [2]; 24.8% in assay [3]; 89.2% in assay [4]; 47.8% in assay [5]; 102% in assay [7]. Moreover, the growth in assay [8] was 59.6%.
As for `C/C(=N\NC(N)=S)c1nc2ccc(Cl)cc2[nH]1`, the growth in assay [1] is 40.5%; in assay [2], 74.9%; in assay [3] it was 54.6%; in assay [4] it was 41.4%; in assay [5] it was 8.53% (active); in assay [7], 55.8%. In addition, the growth in assay [8] was 32.1%.
Turning to `O=C1CSC(c2ccccc2O)N1c1nnc(Cn2cnnc2)o1` (centres undefined), the growth in assay [1] was 71.2%; in assay [2], 87.7%; in assay [3], 97.8%; in assay [4], 105%; in assay [5], 54.6%; in assay [6] it was 88.6%. Also, the growth in assay [7] was 77.5%; in assay [8] it was 84.3%.
As for `COc1cc(CNC(=O)/C=C/C=C/c2ccc3c(c2)OCO3)ccc1OCc1cn(-c2ccc(Cl)c(Cl)c2)nn1`, the growth was -4.43% (active) in assay [1]; -8.89% (active) in assay [2]; -18.3% (active) in assay [3]; -33.4% (active) in assay [4]; -46.2% (active) in assay [5]; -30.6% (active) in assay [6]. The growth in assay [7] was 51.1%; in assay [8] it was 1.12% (active).
On to `O=C(NCc1cn(Cc2cccc(Oc3ccccc3)c2)nn1)c1cccnc1NCc1ccc(Cl)cc1`, for which the growth is 31.9% in assay [1]; 41.1% in assay [2]; -2.51% (active) in assay [3]; 36.9% in assay [4]; 14.9% in assay [5]; 9.38% (active) in assay [7].
Take `COc1ccc(OC)c(C(=O)Nc2cccc(-c3cc(=O)c4ccccc4o3)c2)c1`: the growth was 85.6% in assay [1]; 88.2% in assay [2]; 96.2% in assay [3]; 96.8% in assay [4]; 92% in assay [5]; 104% in assay [7]. In addition, the growth in assay [8] was 92.5%.
Regarding `COc1ccc(/C(C)=C(\c2ccc(Cl)cc2)c2ccc(OCCN3CCCCCC3)cc2)cc1F`, the growth in assay [1] was 53.6%; in assay [2], 66.3%; in assay [3], 52.4%; in assay [4], 20.3%; in assay [5], 24.1%; in assay [6], 22.9%. Moreover, the growth in assay [7] is 36.9%; in assay [8], 23%.
On to `C[C@]12CCC(=O)C[C@H]1CC[C@@H]1[C@@H]2CC[C@@]2(C)[C@H]1CC[C@]2(O)C(=O)CO`, for which the growth in assay [1] is 99.5%; in assay [2], 105%; in assay [3] it was 102%; in assay [4], 108%; in assay [5], 91.1%; in assay [6], 110%. Also, the growth in assay [8] was 110%.
As to `NC(=O)CC1(O)C=C(Br)C(=O)C(Br)=C1`, the growth in assay [1] is 31%; in assay [2], 28.8%; in assay [3], 32.4%; in assay [4], -36.1% (active); in assay [5] it was 25.6%; in assay [7] it was 76.3%. Besides, the growth in assay [8] is 109%.
With `OC(CBr)c1ccnc2ccccc12` (centres undefined), the growth is 89.1% in assay [1]; 92% in assay [2]; 100% in assay [3]; 104% in assay [4]; 96.3% in assay [5]; 103% in assay [7].
Regarding `COc1cc(/C=C/C(=O)c2ccc(Nc3nc(Nc4ccccc4)nc(Nc4ccc(Cl)cc4)n3)cc2)cc(OC)c1OC`, the growth in assay [1] was 28.3%; in assay [2], 50.9%; in assay [3], 58.8%; in assay [4], 56.2%; in assay [5], 7.84% (active); in assay [6], 0.251% (active). Further, in assay [8], the growth was 46.9%.
With `COc1cc2ccccc2cc1C(=O)NC(=S)Nc1ccc(-c2nc3ccccc3[nH]2)cc1`, the growth is 76.9% in assay [1]; 45.6% in assay [2]; 80.2% in assay [3]; 80.5% in assay [4]; 59% in assay [5]; 96.3% in assay [7]. The growth in assay [8] was 68.2%.
On to `CCc1c(C(=O)N[C@@H]2c3cc(Cl)ccc3CC[C@@H]2O)[nH]c(C)c1C(C)=O`, for which the growth is 70.4% in assay [1]; 80.7% in assay [2]; 97.4% in assay [3]; 90.1% in assay [4]; 85.3% in assay [5]; 95.4% in assay [7]. Also, the growth in assay [8] is 71.6%.
`CC(=O)c1ccc2c(c1)CCN2`: the growth in assay [1] is 105%; in assay [2], 106%; in assay [3] it was 111%; in assay [4], 113%; in assay [5], 98.3%; in assay [6], 100%. The growth in assay [8] was 110%.
Regarding `COc1cc2c(O)n(CCCn3ccnc3)c3c4cnc5cccc(c(=O)c3c2cc1OC)c54`, the growth in assay [1] is -6.91% (active); in assay [2], 27.6%; in assay [3], 51%; in assay [4], 20.4%; in assay [5] it was 10.8%; in assay [7] it was 70.4%. Moreover, the growth in assay [8] is 61%.
